# High-throughput results from PubChem.
# Rab9 prom act – Rab9 promoter activation | Huh7 Rab9 promoter-luciferase reporter, luminescence, 24 h | Potency, µM (titrated, usually from 9.22 µM), hits mostly activators | hit rate 2.8% among 320,000; also: nearly all actives have a fitted effect of over 60% in size
#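 Promoter activation is measured as luciferase luminescence in Huh7 cells stably transfected with a Rab9 promoter–luciferase construct, following 24 h compound exposure at 37 °C and 10 min reagent incubation at ambient temperature.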
# NPC1 promoter act – NPC1 promoter activation; Huh7 NPC1 promoter luciferase reporter, 24 h; Potency, µM (doses to about 9.22 µM), hits mostly activators; hit rate 2.4% among 320,000; AID 485313; also: nearly all actives have a fitted effect of over 60% in size
#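 Cells: Huh7 expressing luciferase under the NPC1 promoter, 1500/well. Seeded 2 h, compound added, incubated 24 h at 37 °C. Luciferase reagent, 10 min ambient, then luminescence.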
# ELG1 genotoxic – inducers of genotoxicity in HEK293T ELG1-luciferase cells. Potency, µM (highest dose often 46 µM), hits mostly activators. hit rate 1.3% among 330,000. HEK293T ELG1-luciferase reporter, luminescence, 16 h; also: nearly all actives have a fitted effect of over 60% in size
#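 Luminescence read-out: rising ELG1-luciferase signal, reflecting elevated ELG1 protein under genetic stress, flags genotoxic compounds. Cells were treated for 16 hr at 37 °C before ONE-Glo detection.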
# uPA surface inh – blocks generation of uPA at the cell surface; cell surface uPA generation assay, qHTS; Potency, µM (titrated, usually from 38.3 µM), hits mostly inhibitors; hit rate 0.31% among 330,000; AID 540303; active = well fitted inhibition curve with a large enough effect; inconclusive = small, poorly fitted or top-dose-only effect; inactive = no such curve, though single readings can be large or run the other way; tested in mouse RAW 264.7 cells; also: nearly all actives have a fitted effect of over 55% in size
# SMN2 splice enh – enhancers of SMN2 splice variant expression; Potency, µM (titrated, usually from 46.1 µM), usual class: activators; HEK293 SMN2-luciferase splicing reporter, luminescence, 30-36 h; hit rate 2.8% among 210,000; also: nearly all actives have a fitted effect of over 55% in size
#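 HEK293 cells carry an SMN2 minigene-luciferase reporter in which exon 7 inclusion puts luciferase in frame. Cells were seeded at 2000 cells/well, attached for 10-12 hours, then exposed to compounds for 30-36 hours at 37C before ONE-Glo luminescence.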
# FLuc counter – firefly luciferase modulation, counter-screen for miR-21 project | P08659 | purified FLuc, Km substrates, luminescence inhibition | AID 588342 | hit rate 6.9% among 360,000 | Potency, µM (titrated, usually from 57.5 µM), most hits filed as inhibitors; also: nearly all actives have a fitted effect of over 55% in size
# Target sequence (P08659 whole entry, looked up): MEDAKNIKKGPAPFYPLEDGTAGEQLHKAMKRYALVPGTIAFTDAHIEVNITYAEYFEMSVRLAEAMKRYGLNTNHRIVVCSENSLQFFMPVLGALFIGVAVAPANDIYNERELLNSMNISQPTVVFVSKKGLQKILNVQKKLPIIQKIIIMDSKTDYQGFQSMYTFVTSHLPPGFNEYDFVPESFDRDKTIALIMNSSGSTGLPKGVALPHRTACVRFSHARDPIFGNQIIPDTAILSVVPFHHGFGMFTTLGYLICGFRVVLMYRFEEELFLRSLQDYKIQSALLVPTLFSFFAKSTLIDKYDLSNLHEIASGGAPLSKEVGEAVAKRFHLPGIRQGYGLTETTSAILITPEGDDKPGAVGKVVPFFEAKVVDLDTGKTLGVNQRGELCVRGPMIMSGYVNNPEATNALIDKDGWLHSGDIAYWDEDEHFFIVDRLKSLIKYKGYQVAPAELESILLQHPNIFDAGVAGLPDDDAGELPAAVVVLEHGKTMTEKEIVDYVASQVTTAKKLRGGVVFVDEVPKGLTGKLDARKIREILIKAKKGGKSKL
#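 Purified P. pyralis luciferase, 10 nM final, with Km-level 10 uM D-luciferin and 10 uM ATP in 50 mM Tris acetate pH 7.5, 10 mM Mg acetate, 0.01% Tween-20, 0.05% BSA; 6-point qHTS titration about 60 µM downward; luminescence read.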
# Hits are given with their value; 0 = inactive; ? = inconclusive; - = no result given; ! = not active in a repeat; [ ] = another dose, or the depositor's remark. Rows were chosen to be rich in hits. Some 7.3% of all compounds tested hit in one or more screens of this group. Unless noted, calls follow the shape of the dose curve; as a rule, active = well fitted curve in the direction sought with a large enough effect; inconclusive = small, poorly fitted or top-dose-only effect, or another doubt; inactive = no such curve, though single readings can be large; an effect the other way counts as inactive or inconclusive.
SMILES,Rab9 prom act,NPC1 promoter act,ELG1 genotoxic,uPA surface inh,SMN2 splice enh,FLuc counter
COc1ccc(OC)c(/C=C/C(=O)c2ccc3c(c2)OCCO3)c1,0,0,0,?,-,2.4µM
CCc1ccc(S(=O)(=O)Nc2cccc(-c3ccc(N4CCOCC4)nn3)c2)cc1,-,-,-,-,-,8.49µM
CN(C)CCNC(=O)c1ccc(Cn2c(=O)c3cccn3c3cccnc32)cc1,-,-,-,-,-,0
COC(=O)c1sc2nc3c(cc2c1N)CCCC3,0.5µM,1.4µM,?,0,10µM,3µM
Cc1ccc2oc(C(=O)Nc3nnc(C)s3)c(C)c2c1,1.4µM,3.2µM,5.8µM,0,16µM,1.7µM
Fc1ccc(N2CCN(c3nc4ccccc4c4nc(-c5ccccc5)nn34)CC2)cc1,-,-,-,-,0,0
CC1CCCCN1CCCNC(=O)Cn1ncc2c3ccccc3n(Cc3ccccc3)c2c1=O (centres undefined),-,-,-,-,0,0
Cc1cc(-c2nc(-c3ccncc3)no2)ccc1[N+](=O)[O-],4µM,2.2µM,?,0,-,4.8µM
CCc1ccc(NC(=O)CC(c2cc(OC)c(OC)c(OC)c2)N2Cc3ccccc3C2=O)cc1 (centres undefined),-,-,-,-,-,0
COc1ccc(C(CNC(=O)c2ccc(-c3nc4ccccc4s3)o2)N2CCCC2)cc1 (centres undefined),0,0,0,?,-,19µM
O=C(NNC(=O)c1ccc([N+](=O)[O-])cc1)c1ccncc1,0,0,0,0,0,0
CCOC(=O)c1cn(CC)c2cc(Cl)c([N+](=O)[O-])cc2c1=O,0,0,0,0,0,0
C/C(=N/Oc1nc(C)cc(C)n1)c1ccc(Br)cc1,0,0,0,0,0,0
Cc1sc(NC(=O)c2ccc(Cl)s2)c(C(N)=O)c1C,?,?,1.64µM,-,10µM,2.39µM
O=S(=O)(Cc1noc(-c2ccc(Cl)cc2)n1)Cc1ccco1,0,0,0,0,-,?
Cc1occc1C(=O)NNC(=S)Nc1ccccc1C(F)(F)F,2.8µM,?,0,0,?,0
COc1ccc(NC(=O)Cn2c(=O)n(-c3cccc(C)c3)c(=O)c3c2c2cc(C)ccc2n3C)cc1OC,-,-,-,-,0,0
C[C@@](N)(/C=C\c1ccccc1)C(=O)O,-,-,-,-,0[9.22 µM],-
CCOC(=O)c1c(N)sc(-c2ccccc2)c1C,0,0,?,0,0,17µM
O=C(NCc1cc(F)cc2c1OCCO2)[C@H]1C[C@@H]1[C@H](NP(=O)(c1ccccc1)c1ccccc1)c1ccccc1,-,-,-,-,0,-
O=C(CSc1nc2c(oc3ccccc32)c(=O)n1-c1ccccc1)Nc1ccc(F)c(Cl)c1,-,-,-,-,0,0
O=S(=O)(Nc1cccc(-c2ccc(N3CCCCC3)nn2)c1)c1ccc(F)cc1F,-,-,-,-,-,1.9µM
Nc1cccc2cc(-c3ccccc3)oc12,?,4µM,?,0,-,4.8µM
Cc1ccc(NC(=O)N/C=C/c2ccco2)cc1,2.82µM,2.82µM,?,0,14.1µM,?
CCc1ccc2[nH]c(C(=O)Nc3ccc4c(c3)OCO4)cc2c1,0,?,0,0,-,2.7µM
SMILES,Rab9 prom act,NPC1 promoter act,ELG1 genotoxic,uPA surface inh,SMN2 splice enh,FLuc counter
CC(=O)Nc1ccc(S(=O)(=O)Oc2cccc(/C=C3\SC(N)=NC3=O)c2)cc1,0,0,0,0,0,0
O=C(O)c1cc(N/N=C/c2ccc(-c3ccc(F)cc3)o2)ccc1Cl,?,?,?,0,-,9.5µM
Cc1cc(C)cc(NC(=O)c2ccc3c(c2)CCN3S(C)(=O)=O)c1,0,0,0,0,-,?
Cc1nn2c(=O)cc(COC(=O)c3cccc(NC(=O)c4ccc(F)cc4)c3)nc2s1,-,-,-,-,-,0
CC(=O)c1cn(CCOc2ccccc2C)c2ccccc12,0,0,0,5.6µM,-,0
O=C(N/N=C/c1c[nH]c2ccccc12)c1cc(Br)ccc1O,0,0,0,0,-,26.9µM
Cc1ccc(OCC(=O)Nc2ccc3c(c2)OCO3)cc1C,0,0,0,0,-,23.9µM
CC(C)Oc1cccc(C(=O)N/N=C/c2ccoc2)c1,0,0,?,0,-,11µM
CC1CCN(S(=O)(=O)c2ccc3c(c2)N(CC(=O)O)C(=O)CO3)CC1,-,-,-,-,-,0
COc1ccc(OCc2nc3ccccc3[nH]2)cc1,0.56µM,1.6µM,1.8µM,?,11µM,3.4µM
Cc1cccc(CC(=O)N2CC(=O)Nc3ccc(C)cc3C2c2ccc(F)cc2)c1 (centres undefined),-,-,-,-,0,0
CCN(CC)CCCNC(=O)CN1C(=O)CCn2nc(-c3cn(C)c4ccccc34)cc21,-,-,-,-,-,0
C[C@H](NC(=O)C1CC(=O)N(c2ccc3c(c2)OCCO3)C1)C(=O)NCc1ccco1 (some centres undefined),0,0,0,0,-,0
O=C(NC(=S)Nc1ccc2oc(=O)ccc2c1)c1ccccc1F,0,0,0,0,-,0
CC(C)CC(=O)Nc1ccc2nn(-c3ccccc3)nc2c1,1.6µM,1.6µM,?,0,6.3µM,2.7µM
FC(F)(F)c1cnc(-c2cnc(-c3ccncc3)nc2)c(Cl)c1,3.2µM,?,0,0,0,?
CCOC(=O)c1nc2ccccc2s1,0,0,?,0,0,13.5µM
CCOc1cc(/C=N/Nc2ccc(C(=O)O)cc2)ccc1OC(=O)c1ccccc1C,4µM,1.4µM,0,0,-,?
O=C(O)c1ccccc1NC(=O)C(c1ccccc1)c1ccccc1,-,-,-,0,-,-
Cc1ccc(-n2nc(CO)c(C(=O)NC(C)CCCc3ccccc3)n2)cc1C (centres undefined),-,-,-,-,0,?
COc1ccc(-c2noc(CNC(=O)c3ccoc3C)n2)cc1OC,0,0,0,0,-,0
C#Cc1cccc(NC(=O)c2ccc(Cl)cc2Cl)c1,1.12µM,1.78µM,16.4µM,?,-,2.69µM
O=C(CCN1C(=O)/C(=C/C=C/c2ccccc2)SC1=S)Nc1ccccn1,0,0,0,0,-,23.9µM
COc1ccc(CCNC(=O)Nc2ccc3c(c2)OCO3)cc1OC,0,0,0,0,-,0
O=C(Nc1ccc2c(c1)OCO2)C1CCCN1C(=O)OCc1ccccc1 (centres undefined),0,0,0,0,0,0
SMILES,Rab9 prom act,NPC1 promoter act,ELG1 genotoxic,uPA surface inh,SMN2 splice enh,FLuc counter
CCOc1cc2c(cc1OCC)C(CC(=O)O)N(C(=O)Nc1ccccc1C(F)(F)F)CC2 (centres undefined),-,-,-,-,-,0
CS(=O)(=O)n1nc(-c2ccc(Cl)cc2)nc1SCc1ccccc1,?,?,15µM,-,0,-
O=C(N/N=C/c1ccc(Cl)c([N+](=O)[O-])c1)c1ccc2c(c1)OCCO2,-,-,-,0,-,-
COc1cccc2c1Oc1ncccc1N(C(=O)Nc1ccc(F)c(Cl)c1)C2,-,-,-,-,-,0
O=C(N/N=C/c1cccc2ccccc12)c1n[nH]c2c1CCCC2,0,0,0,0,0,0
O=C(Nc1ccc2nsnc2c1)c1ccc2c(c1)OCO2,0.45µM,0.63µM,1.2µM,-,5.6µM,1.3µM
CCc1ccccc1NC(=O)C(=O)NCCc1sc(-c2cccc(F)c2)nc1C,-,-,-,-,-,0
O=C(CCl)N(C/C=C/c1ccccc1)c1ccc2c(c1)OCCO2,0,0,0,0,0,24µM
Cc1ccc(/C(N)=N/OC(=O)COc2ccccc2Cl)cc1,0,0,23µM,0,0,19µM
O=[N+]([O-])c1ccc2c(c1)OCCOCCOCCOCCOCCOCCO2,0,0,0,0,0,0
O=C(N/N=C/c1ccccn1)c1cc(-c2ccc(Cl)cc2)nc2ccccc12,0,0,0,0,0,6.7µM
